Laboratory results reported in PubChem BioAssay.
Results filed as inconclusive are left out. Calls of active or inactive are those of the source.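 The calls were made as follows, unless noted: active = Her2 level under about 52% in both replicate screens, with viability over 70% of control (limit read from the data); inconclusive = Her2 under the limit in one screen only, or viability under 70%; inactive = Her2 level above the set limit.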

Legend:
[1] = reducers of endogenous Her2 protein level, primary screen, SKBR3 breast tumor cells, AlphaScreen, ATP viability (AID 461); conditions: 18-24 h, measured here: SKBR3 viability, ATP luminescence, at 10 µM;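 as to Her2 level: lower value means less Her2 protein in the cells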;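 as to viability: percent of carrier control wells set as 100% viability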
[2] = biological target: Receptor tyrosine-protein kinase erbB-2 (Homo sapiens) (UniProt P04626); test: as above; conditions: 18-24 h, at 10 µM, stronger effect = lower value
Sequence of Receptor tyrosine-protein kinase erbB-2 (Homo sapiens) (P04626 whole entry, looked up): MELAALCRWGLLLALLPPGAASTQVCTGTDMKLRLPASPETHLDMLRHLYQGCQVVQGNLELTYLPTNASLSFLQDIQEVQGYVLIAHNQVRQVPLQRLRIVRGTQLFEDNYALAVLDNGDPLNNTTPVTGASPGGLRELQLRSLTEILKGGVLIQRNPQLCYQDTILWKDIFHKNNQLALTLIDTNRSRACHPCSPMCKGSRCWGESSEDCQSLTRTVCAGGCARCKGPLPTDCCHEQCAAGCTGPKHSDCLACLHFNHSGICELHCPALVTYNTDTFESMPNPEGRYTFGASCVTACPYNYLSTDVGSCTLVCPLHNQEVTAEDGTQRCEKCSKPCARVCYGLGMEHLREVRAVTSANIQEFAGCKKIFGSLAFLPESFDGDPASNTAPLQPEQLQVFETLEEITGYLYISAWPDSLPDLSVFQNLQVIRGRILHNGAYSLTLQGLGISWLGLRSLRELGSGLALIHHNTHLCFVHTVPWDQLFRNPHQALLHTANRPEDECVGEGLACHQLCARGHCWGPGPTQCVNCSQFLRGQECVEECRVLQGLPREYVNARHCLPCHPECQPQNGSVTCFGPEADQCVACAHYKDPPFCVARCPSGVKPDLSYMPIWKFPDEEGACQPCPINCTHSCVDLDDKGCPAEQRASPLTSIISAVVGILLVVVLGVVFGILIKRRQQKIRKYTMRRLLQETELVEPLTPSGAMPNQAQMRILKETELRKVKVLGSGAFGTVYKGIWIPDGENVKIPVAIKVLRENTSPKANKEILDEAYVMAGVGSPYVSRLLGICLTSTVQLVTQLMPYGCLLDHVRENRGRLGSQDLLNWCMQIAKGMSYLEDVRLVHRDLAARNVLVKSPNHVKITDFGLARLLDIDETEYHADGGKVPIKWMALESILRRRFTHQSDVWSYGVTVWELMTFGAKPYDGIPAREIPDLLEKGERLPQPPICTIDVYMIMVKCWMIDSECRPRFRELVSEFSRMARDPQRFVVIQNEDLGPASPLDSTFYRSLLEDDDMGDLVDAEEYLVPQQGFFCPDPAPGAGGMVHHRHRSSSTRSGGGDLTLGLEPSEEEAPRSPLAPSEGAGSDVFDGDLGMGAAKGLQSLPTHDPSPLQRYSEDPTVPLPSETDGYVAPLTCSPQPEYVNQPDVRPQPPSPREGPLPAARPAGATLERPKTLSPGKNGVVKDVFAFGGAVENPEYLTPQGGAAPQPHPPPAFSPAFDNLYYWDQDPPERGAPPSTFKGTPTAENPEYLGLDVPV

[3] = SK-BR-3 cell growth inhibitors, pilot screen, 24 h, human (AID 572;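 active = viability at or below 10% of carrier control in both of two separate runs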;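 also: compound exposure lasted between 18 and 24 h rather than exactly 24 h; 100% = carrier-treated control wells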); conditions: SK-BR-3 viability, CellTiter-Glo luminescence, at 10 µM, stronger effect = lower value
[4] = HUVEC growth inhibition – cell-based, human, primary screen (AID 575;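 active = viability at or below 30% in both replicate assays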;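 also: 100% = median of untreated cell wells with 0.1% DMSO on each plate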); conditions: HUVEC proliferation, CellTiter-Glo luminescence, 72 h; at 10 µM; stronger effect = lower value
[5] = growth inhibitors of H69AR lung tumor, primary screen, human, duplicate replicates (AID 580;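 active = viability at or under a set limit in both replicates, limit being median viability minus 3 SD, cut at about 48% in these data, passing the limit was not always enough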;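 also: 100% = mean luminescence of untreated wells and 0% = no signal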); conditions: H69AR lung tumor cells viability, ATP luminescence, 72 h; at 10 µM; stronger effect = lower value
[6] = reversal of MRP1-mediated doxorubicin resistance, pilot screen, H69AR cells, doxorubicin co-treatment (AID 601;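 active = viability loss from added drug above about 55%, and viability with drug at most 40%, in both replicates, limit read from the data, passing the limit was not always enough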); conditions: CellTiter-Glo, 72 h, at 10 µM; for differential viability (reversal): stronger effect = higher value
[7] = 384-well plate pilot, post-Golgi transport modulator project, inhibition of yeast transport mutant growth (AID 636; in the data active = inhibition above about 31%); conditions: absorbance 615 nm, about 18 h, stronger effect = higher value
[8] = growth suppression of yeast trafficking mutant, preliminary HTS, modulators of trafficking downstream of Golgi apparatus project, 1536-format plate, OD 615 nm (AID 637; in the data active = inhibition above about 30%); conditions: yeast transport mutant growth, absorbance 615 nm, 18 h; stronger effect = higher value
[9] = OD615 S. cerevisiae growth inhibition, permissive medium, pilot counter-assay, permissive growth control for S. cerevisiae lifespan shortening project (AID 705;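 active = growth inhibition above 25% in both replicates, a cutoff set 3 SD above the mean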); conditions: OD615, 24 h, at 10 µM, stronger effect = higher value
[10] = Restrictive medium S. cerevisiae growth inhibition, OD615, pilot screen of yeast lifespan reduction project, restrictive growth control (AID 706;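 active = growth inhibition above a set limit, 3 SD over mean compound inhibition, in both replicates, cut at about 43% in these data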;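 also: modified DeaD lifespan yeast strain shifted to restrictive glucose medium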); conditions: OD615, 48 h, at 10 µM, stronger effect = higher value
[11] = viability gain of MRP-1-high H69AR cells under doxorubicin, pilot screen, MRP-1 activator project, CellTiter-Glo, duplicate (AID 807;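 active = viability increase at or above a cutoff of the median across tested compounds plus 3 SD, cut at about 8.5% in these data, passing the limit was not always enough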;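 also: compound pretreatment 18-22 h then 72 h combined with doxorubicin; 0% = doxorubicin alone and 100% = vehicle without doxorubicin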); conditions: H69AR viability with doxorubicin, CellTiter-Glo luminescence; at 10 µM; stronger effect = higher value
[12] = growth suppression of beta-catenin knockout HCT116, pilot screen, human colon tumor cells (AID 823;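 active = cell viability at or below a set limit in both duplicate runs, the limit being the all-compound median minus 4 SD, cut at about 23% in these data, passing the limit was not always enough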;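 also: 0% = wells killed by 20 µM Hyamine and 100% = untreated DMSO cell wells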); conditions: CellTiter-Glo, 60 h, at 10 µM, stronger effect = lower value
[13] = growth suppression of PTEN-deleted HCT116, pilot screen, cell-based, HCT116 clonal line, CellTiter-Glo (AID 824;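 active = viability at or below 27.92% in each of two runs, the all-compound median minus 4 SD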;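 also: 0% = 20 µM Hyamine control and 100% = vehicle cell control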); conditions: 60 h, at 10 µM, stronger effect = lower value
[14] = inhibitors of the yeast RAM network, pilot screen, dse1pr::URA3 reporter, 5-FOA selection (AID 869;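 active = inhibition over a set limit, the all-compound mean plus 3 SD, in both replicate runs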;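 also: 0% = DMSO wells with no growth and 100% = 10 µM 1-NA-PP1 with full growth; RAM network block rescues cells from 5-FOA so hits raise OD615 growth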); conditions: S. cerevisiae dse1pr::URA3 5-FOA growth, OD615, 2 d; at 10 µM; stronger effect = higher value; strain carries analog-sensitive mutant Cbk1 kinase
[15] = RAM signaling pathway blockade in yeast – S. cerevisiae, Pdr1DBD-CYC8 efflux-inhibited sensitized strain, primary screen (AID 1298;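 active = RAM network inhibition above 8.4% in each of two replicates, 3 SD over the compound average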;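 also: 0% = DMSO untreated cells without growth and 100% = 10 µM 1-NA-PP1 full growth; higher means more yeast growth rescued from 5-FOA killing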); conditions: S. cerevisiae cbk1-as DSE1-URA3 strain, 5-FOA growth OD615, 2 d; at 50 µM; stronger effect = higher value
[16] = H69AR cells + 2 uM doxorubicin, measured here: viability with 2 uM doxorubicin, stronger effect = lower value
[17] = H69AR cells, compound alone cytotoxicity

SMILES | viability [1] [%] | Her2 level [2] | viability [3] | viability [4] | viability [5] | differential viability (reversal) ([6]; H69AR cells + 2 uM doxorubicin) | viability [6, 16] [%] | viability [6, 17] [%] | inhibition [7] | inhibition [8] | growth inhibition [9] | growth inhibition [10] | viability increase [11] | viability [12] | viability [13] | inhibition [14] | RAM network inhibition [15]
O=C(NCCN1CCOCC1)c1ccc2c(c1)N(Cc1ccccc1F)C(=O)CS2 | 94 | 100% (inactive) | 94% (inactive) | 95% (inactive) | 92.6% (inactive) | -7.79% (inactive) | 100 | 92.6 | -6.4% (inactive) | 1.59% (inactive) | 7.73% (inactive) | 7.02% (inactive) | 1.73% (inactive) | 102% (inactive) | 102% (inactive) | 1.9% (inactive) | 1.89% (inactive)
CCN1CCN(C(=O)C2CCN(C(=O)c3cc4sccc4n3CC)CC2)CC1 | 104 | 104% (inactive) | 104% (inactive) | 115% (inactive) | 83% (inactive) | -15.3% (inactive) | 98.3 | 83 | -5.07% (inactive) | 3.67% (inactive) | -13.3% (inactive) | -13.5% (inactive) | -1.69% (inactive) | 105% (inactive) | 95.5% (inactive) | 0.53% (inactive) | 0.58% (inactive)
CCC1CCCCN1C(=O)CSc1nnc(-c2ccc(OC)cc2)o1 (stereo not drawn) | 98 | 102% (inactive) | 98% (inactive) | 99.8% (inactive) | 87.6% (inactive) | -6.46% (inactive) | 94.1 | 87.6 | -3.6% (inactive) | -9.34% (inactive) | 7.74% (inactive) | 54.4% (active) | -1.66% (inactive) | 95.5% (inactive) | 95.7% (inactive) | 2.38% (inactive) | 1.19% (inactive)
N#Cc1ccc(-c2csc(NC(=O)C3CC3)n2)cc1 | 95.5 | 91% (inactive) | 95.5% (inactive) | 109% (inactive) | 91.9% (inactive) | 6.75% (inactive) | 85.1 | 91.9 | -2.93% (inactive) | 0.16% (inactive) | -18.1% (inactive) | -2.02% (inactive) | 3.47% (inactive) | 103% (inactive) | 88.9% (inactive) | 2.53% (inactive) | 4.29% (inactive)
CCCCS(=O)(=O)NC1=NCN(CCOC(=O)c2ccccc2)CN1 | 95.5 | 84.5% (inactive) | 95.5% (inactive) | 104% (inactive) | 102% (inactive) | 14.3% (inactive) | 87.6 | 102 | -3.6% (inactive) | 2.58% (inactive) | -8.81% (inactive) | -6.13% (inactive) | -2.67% (inactive) | 91.8% (inactive) | 93.2% (inactive) | 0.005% (inactive) | 0.98% (inactive)
Cn1nnnc1SCC(=O)Nc1ccccc1C(=O)NCc1ccccc1 | 99 | 98% (inactive) | 99% (inactive) | 108% (inactive) | 90.2% (inactive) | -4.73% (inactive) | 94.9 | 90.2 | -6.49% (inactive) | -7.33% (inactive) | -9.6% (inactive) | 4.06% (inactive) | -2.1% (inactive) | 97.6% (inactive) | 97.8% (inactive) | 1.04% (inactive) | 7.35% (inactive)
COc1cc(C2N3CC4(C)CN2CC(C)(C3)C4)ccc1O (stereo not drawn) | 94 | 123% (inactive) | 94% (inactive) | 105% (inactive) | 104% (inactive) | 11.5% (inactive) | 92.3 | 104 | -0.51% (inactive) | -2% (inactive) | -5.33% (inactive) | 1.65% (inactive) | 0.39% (inactive) | 104% (inactive) | 98% (inactive) | 1.72% (inactive) | 0.39% (inactive)
COCCNC(=O)Cn1cc2c(n1)CCCCC2 | 93.5 | 101% (inactive) | 93.5% (inactive) | 112% (inactive) | 95.7% (inactive) | 7.38% (inactive) | 88.3 | 95.7 | -1.41% (inactive) | -1% (inactive) | -8.06% (inactive) | 5.06% (inactive) | 0.1% (inactive) | 104% (inactive) | 96.5% (inactive) | 3.16% (inactive) | 5.21% (inactive)
Cc1nn(-c2ccc(F)cc2)c2c1cc(C#N)c1nc3ccccc3n12 | 102 | 81% (inactive) | 102% (inactive) | 56.2% (inactive) | 86.3% (inactive) | 5.42% (inactive) | 80.9 | 86.3 | -2.89% (inactive) | -2.67% (inactive) | 1.38% (inactive) | 8.66% (inactive) | -1.92% (inactive) | 95.9% (inactive) | 93.5% (inactive) | 0.36% (inactive) | 6.61% (inactive)
O=C(NCCN1C(=O)C2C3C=CC(C3)C2C1=O)N1CCOCC1 (stereo not drawn) | 89.5 | 106% (inactive) | 89.5% (inactive) | 90.2% (inactive) | 93.7% (inactive) | 4.75% (inactive) | 88.9 | 93.7 | 0.67% (inactive) | -2.5% (inactive) | -8.54% (inactive) | 8.98% (inactive) | -1.43% (inactive) | 105% (inactive) | 94.9% (inactive) | 1.08% (inactive) | 0.73% (inactive)
COc1cccc(C2CC(c3c(Cl)cccc3Cl)n3nc(N)nc3N2)c1 (stereo not drawn) | 97 | 104% (inactive) | 97% (inactive) | 81.2% (inactive) | 83.6% (inactive) | 4.33% (inactive) | 79.3 | 83.6 | -4.53% (inactive) | -0.98% (inactive) | 4.74% (inactive) | 9.22% (inactive) | -0.07% (inactive) | 103% (inactive) | 91.4% (inactive) | -0.3% (inactive) | 6.92% (inactive)
CCCc1nnc(NC(=O)NCCN2C(=O)C3C4C=CC(C4)C3C2=O)s1 (stereo not drawn) | 110 | 121% (inactive) | 110% (inactive) | 96.6% (inactive) | 97.8% (inactive) | 5.61% (inactive) | 92.2 | 97.8 | 1.87% (inactive) | -13% (inactive) | -2.99% (inactive) | 6.19% (inactive) | -0.68% (inactive) | 101% (inactive) | 101% (inactive) | -0.135% (inactive) | 3.27% (inactive)
CN1CCC(NC(=O)c2cccs2)CC1 | 106 | 90% (inactive) | 106% (inactive) | 84.7% (inactive) | 91% (inactive) | 7.9% (inactive) | 83.1 | 91 | -4.13% (inactive) | 7.5% (inactive) | 9.33% (inactive) | 17.3% (inactive) | -0.16% (inactive) | 96.7% (inactive) | 94.9% (inactive) | 0.86% (inactive) | 1.18% (inactive)
Cn1c(SCC(=O)Nc2ccc(F)cc2)nnc1-c1cccnc1 | 93 | 106% (inactive) | 93% (inactive) | 96.5% (inactive) | 104% (inactive) | 12.8% (inactive) | 90.8 | 104 | -3.87% (inactive) | -2.5% (inactive) | -8.06% (inactive) | 0.86% (inactive) | 2.18% (inactive) | 104% (inactive) | 101% (inactive) | 0.43% (inactive) | 4.04% (inactive)
